In PubChem BioAssay (NCATS):
Records with an inconclusive call do not appear. A number with no mark means an inactive call. Calls follow the shape of the dose curve; as a rule, active = well fitted curve in the direction sought with a large enough effect; inconclusive = small, poorly fitted or top-dose-only effect, or another doubt; inactive = no such curve, though single readings can be large or run the other way.

Assay: KB-3-1 P-gp reporter qHTS against the NCATS DSHEA and TCM libraries (AID 1919975); also: 0% is about no effect
Conditions: KB-3-1 parental cells, CellTiter-Glo luminescence viability, 72 h; series mostly up to 26.1 µM; activity change, negative = inhibition: at the top concentration
Method in brief: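 CellTiter-Glo luminescence viability readout; KB-3-1 parental cells, 500/well, attached ~4 h, then compound for ~72 h, 37C, 5% CO2. Bortezomib intraplate control.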

| Structure (SMILES) | activity change, negative = inhibition |
| --- | --- |
| CC1=C(C/C=C(\C)CCC[C@H](C)CCC[C@H](C)CCCC(C)C)C(=O)c2ccccc2C1=O | 9.07% |
| O=C1O[C@H]([C@@H](O)CO)C(O)=C1O | -8.87% |
| CC12CCC(CC1)C(C)(C)O2 | -5.52% |
| O=C(O)c1ccccc1O | -10.1% |
| NC(N)=NCCC[C@H](N)C(=O)O | 12.6% |
